# Measured values as given in the supplement of paper PMC4466236.
# Whole data set: some 33,000 sequences, median “E-score (dimensionless, -0.5 to 0.5)” near -0.058, cut for the highest 2% near 0.35. The entries come from a sample that favours the highest values as a whole.
# System: MvaT
# Assay: PBM 8-mer E-score (mean of HK and ME arrays) (E-score (dimensionless, -0.5 to 0.5)); higher = stronger relative binding preference
# Procedure: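 Protein binding microarray: GST-tagged full-length MvaT (P. aeruginosa PAO1) bound to two universal double-stranded 60-mer arrays (ME and HK), each with a constant 25-mer primer and a variable 35-mer region covering all 8-mers. The 8-mer E-score (rank-based, range -0.5 to 0.5, >0.45 = specific binding) is the mean of the two arrays.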
row,Sequence,PBM 8-mer E-score
1,CGTAATTA,0.31
2,AACATGTT,0.295
3,ATAAGTTA,0.441
4,CATAAGGA,-0.0113
5,ATTTTATG,0.234
6,CATATAGA,0.187
7,ATAATACC,0.333
8,GAAATTAC,0.247
9,CACTATTC,0.0563
10,TAGTAATA,0.352
11,CAAATATA,0.433
12,AATAATCT,0.314
13,ACTTACAA,0.307
14,AAGTTAAG,0.243
15,ATAATAAT,0.463
16,AGTATACT,0.422
17,AAATACCG,0.271
18,AAATAGTC,0.235
19,AGCGTCGC,-0.197
20,AGTTAAGG,0.135
21,ATACATCA,0.192
22,CTTTAATC,0.141
23,CGATAGGA,-0.177
24,AAAAAAAA,0.271
25,TACACATA,0.242

row,Sequence,PBM 8-mer E-score
1,AAAATAAC,0.378
2,ATACCCTC,-0.12
3,AATTTTTA,0.34
4,GATAGAAA,0.105
5,GTTTATTA,0.407
6,ATCTCATA,-0.00882
7,CAGAAGGC,-0.229
8,ACGGTTTC,-0.215
9,ACAATTTG,0.187
10,GCATATAC,0.311
11,ATCCTATA,0.189
12,CAATTACA,0.288
13,CAAAACAC,0.0954
14,ATAATTTC,0.386
15,ACTATGTG,0.172
16,AATTAGTA,0.384
17,CACGCATC,-0.154
18,CTATACTC,-0.0354
19,CTGGGATA,-0.0515
20,CGGAGGGA,-0.311
21,CTCTACTC,-0.0821
22,TTAAGTAA,0.328
23,GAAGTTCA,0.16
24,GACTTTGC,0.127
25,CGTCCTCA,-0.231

row,Sequence,PBM 8-mer E-score
1,GGAAATCA,-0.0787
2,CTCTATCC,-0.0794
3,GAGACATC,-0.0544
4,GCCCGCGA,-0.31
5,CTAAATCA,0.0639
6,AAAATATA,0.43
7,CATATAGG,0.151
8,CCAATTAG,0.073
9,GAAGCATA,0.00764
10,TGTGCCAA,-0.0753
11,GTCTGAGA,-0.139
12,ATCCAAAA,0.1
13,CTATTTTA,0.261
14,ATTTAAAG,0.354
15,TACCAAGA,-0.0377
16,TTATAAAA,0.399
17,ATAAAAGA,0.263
18,AAATATAC,0.333
19,ATTTATCA,0.301
20,ATATACGC,0.291
21,ATTAAAAG,0.393
22,ATTAATCA,0.405
23,CGATATAG,0.196
24,GAATTACA,0.175
25,AGGATAAG,0.0764

row,Sequence,PBM 8-mer E-score
1,ACACGACG,-0.192
2,AATCCACA,0.139
3,ACATTTAA,0.388
4,CCTATATC,0.0838
5,GAACTTGA,0.266
6,GATATCAA,0.25
7,ACAATACG,0.0961
8,AATACAAC,0.316
9,ATAATTTG,0.298
10,ATTAATTA,0.461
11,CTACCCAC,-0.0554
12,CAATGAGA,-0.0714
13,CTTGAACA,-0.0207
14,CGCTGGAA,-0.092
15,CAGAGCCC,-0.374
16,CTATAATA,0.42
17,ATAATTGG,0.308
18,AGCAAGAG,-0.0917
19,AAAATTGT,0.269
20,GATTACAA,0.188
21,GGATATAC,0.208
22,CTACTATA,0.292
23,AGTAGGAT,-0.047
24,AAAGCGTT,0.0685
25,AACCGTTG,-0.0901

row,Sequence,PBM 8-mer E-score
1,GAGATTAA,0.232
2,ACTGTGAC,0.0208
3,CCTTTAAA,0.211
4,ACAATATC,0.258
5,AAAGGTCC,-0.197
6,CCTGCTCC,-0.302
7,AAGTTACG,0.231
8,ATCCCTTC,-0.172
9,CCAATCGG,-0.128
10,AATATGTC,0.233
11,TAGTTACA,0.247
12,AATCTCGA,0.179
13,CCTCAACC,-0.226
14,GCCCACGA,-0.205
15,AAGTTATG,0.349
16,GATTAACC,0.0145
17,GACTAGTC,-0.0899
18,TGCTATAA,0.285
19,AAAACCTT,0.103
20,ATTATTAG,0.411
21,AATAAGTG,0.254
22,ATGATCGG,-0.174
23,ACATTATA,0.396
24,CTATATAC,0.377
25,GATATCAC,0.119

row,Sequence,PBM 8-mer E-score
1,CCTATAAC,0.186
2,AAGTATAT,0.399
3,AGTAATTA,0.421
4,GAAAATTA,0.304
5,AGTTAACT,0.377
6,GGAGTCAA,-0.134
7,GATTATTA,0.391
8,CATTAATA,0.369
9,AAATTAAC,0.27
10,ACTTATTG,0.29
11,CCCGGTTA,0.00633
12,GCACCGCC,-0.175
13,CTGATAGC,-0.222
14,GCGTGAAC,-0.168
15,CATTTAAA,0.386
16,GCTCGAGA,-0.152
17,AGTACCGC,-0.108
18,CACTGCTC,-0.18
19,CACTTATG,0.12
20,CTTAAATC,0.0452
21,CGATACCC,-0.141
22,AATAAGGT,0.224
23,AGTTCGAT,0.171
24,ATATTCTA,0.348
25,AGATTATC,0.255

row,Sequence,PBM 8-mer E-score
1,ACACCCCC,-0.251
2,GGCTTTGA,-0.0706
3,CATATGTA,0.252
4,ACGTTGAT,0.0529
5,AGTGGTAG,0.00056
6,GGGAACAC,-0.198
7,AACTATAT,0.349
8,CATATATA,0.451
9,CTATTATC,0.263
10,ATCGTCAC,-0.196
11,GATATAAC,0.372
12,ATAAATTG,0.369
13,CTGTCCTA,-0.112
14,AACAATTA,0.391
15,AAGTTAGA,0.302
16,AATAATGC,0.384
17,GGGTGCGA,-0.091
18,CGCGATAA,0.143
19,ATATTATA,0.477
20,CTTTTGTC,0.0941
21,TATTATCA,0.404
22,ATAGTTTA,0.35
23,GAGTACAC,-0.00583
24,AAATCAGC,0.0494
25,AATAAATT,0.436

row,Sequence,PBM 8-mer E-score
1,CTATAGTA,0.223
2,GAAGTTAA,0.317
3,AATATACC,0.324
4,TCATATAA,0.379
5,GATATAAA,0.344
6,AACCAGGC,-0.183
7,TAATTATA,0.462
8,AAATATAA,0.442
9,CAATATTC,0.226
10,AGTCGACG,-0.209
11,GCTCACAC,-0.19
12,TAATATGA,0.354
13,TGTTTAAA,0.387
14,AGTAAATC,0.0898
15,GTGCGTTA,0.133
16,ACGTGGCC,-0.18
17,AGCTTCCA,-0.151
18,CAAAGTAG,0.0209
19,CTTCAACA,0.0315
20,ACTACTGG,0.0326
21,CTTATTAC,0.367
22,AACCACTG,-0.0219
23,ATACAATC,0.18
24,ATACTATA,0.377
25,ATTATAAA,0.462

row,Sequence,PBM 8-mer E-score
1,AAAATTTT,0.354
2,AACTCGGT,-0.0107
3,GAGCCATA,-0.0175
4,AAACAATT,0.346
5,AATGACCG,-0.00123
6,CGCAGTCC,-0.172
7,CGTATTAC,0.17
8,CTCATATA,0.324
9,TCTAGGCA,-0.16
10,AATTAAGG,0.37
11,GAGCGTAC,-0.233
12,AGTAATAA,0.327
13,ACTACGCG,-0.0273
14,TAACTAAA,0.312
15,TATATTCA,0.373
16,GATAACAA,0.263
17,AAGAGAAT,0.126
18,CATTGTGG,-0.0595
19,ATTTATTA,0.434
20,CGCGTGAA,0.0803
21,AAGTAGGT,0.0927
22,ACTTGGTA,-0.109
23,ATTGAAAG,0.195
24,AGGAACCT,-0.139
25,CATATGCA,0.164

row,Sequence,PBM 8-mer E-score
1,ACTAGTAA,0.24
2,AAATCTAC,-0.0273
3,AAGTTAAT,0.385
4,GATTTTAA,0.248
5,ATTAATTG,0.391
6,AGGCATAA,-0.0265
7,ACAGGGCT,-0.196
8,ATTTGGAA,0.0956
9,CGGTAAAC,0.0615
10,GAAATAGA,0.158
11,ACATAATA,0.401
12,AACCACCG,-0.0371
13,GAGGGTGC,-0.16
14,ACGTATTA,0.356
15,AACTAATA,0.323
16,ACATAACT,0.268
17,CTAAGTTC,0.232
18,AAAATGAA,0.226
19,AGTCCGAG,-0.29
20,GCTTAATA,0.352
21,AATATCAT,0.294
22,TCTCCTCA,-0.177
23,ACGCAGGC,-0.282
24,GAGGAAGA,-0.133
25,ACAAATAG,0.268

row,Sequence,PBM 8-mer E-score
1,CTTCTTTC,0.015
2,AATATTTA,0.45
3,AAATTAAA,0.399
4,ACGGCAGA,-0.166
5,GTAACTTA,0.37
6,CGATAATA,0.301
7,GTAAATCA,0.189
8,GAAATAAC,0.3
9,AAGGCAAC,0.0918
10,CTAATTAC,0.322
11,AATGATTC,0.144
12,AAGCCGGA,-0.238
13,CCCGGGCG,-0.302
14,GGTATACA,0.201
15,GAATGGCA,-0.00364
16,AAATTAGT,0.281
17,TACAATAA,0.328
18,CCAAACAC,0.111
19,TATCTACA,0.17
20,TACGTTGA,0.0324
21,AATAATCC,0.26
22,GTTTATCA,0.19
23,GGGTTGAC,-0.213
24,ATCTATAA,0.209
25,AGGGGCGA,-0.155

row,Sequence,PBM 8-mer E-score
1,AATGTATA,0.366
2,ATAATAGG,0.291
3,TCGCCAAA,-0.0154
4,CCGTTATA,0.308
5,CTGGCAAC,0.0118
6,ACTTATGA,0.248
7,ACATTTAG,0.177
8,ACTTGCAG,0.0173
9,CTATAAAC,0.223
10,GAGTTATA,0.369
11,AGTTCTGA,0.144
12,CCACGGTC,-0.022
13,GAATGCGA,0.0642
14,AAAACAAT,0.349
15,CACGCTCG,-0.168
16,AAGAAACT,0.186
17,AACAAAAA,0.239
18,CTTTTAAC,0.314
19,ATTTATTG,0.379
20,GAATAACA,0.2
21,GTGTATAA,0.202
22,GACCATAA,-0.0261
23,AATCCCCG,-0.164
24,CCAAATTA,0.228
25,GATATTGA,0.228

row,Sequence,PBM 8-mer E-score
1,AGTCATCG,-0.269
2,CACTTTAA,0.274
3,CAGTTATA,0.36
4,CATTAAAC,0.334
5,CCTGAATA,0.0626
6,GGTTTAAA,0.31
7,AAAACTGT,0.0621
8,ATGATCAA,0.176
9,AATATCTC,0.253
10,ATACCAAG,-0.0486
11,ATAATAGA,0.364
12,TAAGTTAA,0.426
13,GCATATGA,0.176
14,ATTTAAGA,0.239
15,GTCGAGAA,-0.0478
16,ATTAACAG,0.334
17,CTAATATC,0.299
18,AACTTTAG,0.211
19,TCTTATCA,0.177
20,CCTACCTC,-0.226
21,AATAATTG,0.372
22,CAATAAAC,0.254
23,ACTTTTTG,0.122
24,ATCCTGGA,0.0568
25,CCTCGAGC,-0.149

row,Sequence,PBM 8-mer E-score
1,CATTTACA,0.339
2,TACATATA,0.402
3,GGCCCCTA,-0.222
4,AGTAATAC,0.297
5,GAATATCC,0.0901
6,CCTGGCGC,-0.207
7,AATAATAG,0.402
8,TACAAATA,0.355
9,CTAATATA,0.434
10,AGTGTGAA,0.204
11,TATACATA,0.389
12,ATGTATTG,0.244
13,AAAAATTT,0.298
14,TCGTTAAA,0.156
15,GATTAATA,0.446
16,GAGATCGC,-0.123
17,GGTTAATA,0.276
18,ACGAACGA,-0.115
19,AATTGAGA,0.0559
20,CAAATAAA,0.301
21,GTAATTAC,0.393
22,ATCATTCC,-0.0603
23,CCGTTCGC,-0.222
24,AATACGGG,-0.0239
